# Source: PubChem BioAssay
# Entries with a potency or affinity are not part of this list. Results filed as inconclusive are left out. Values without a mark were called inactive. No rule for the calls is given here.
# Assay: IGROV1 ovarian cancer cell cytotoxicity, dose response, PAX8 inhibitor project, plate reader, dry powder samples (AID 743043);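 also: more negative means fewer viable cells or more cytotoxicity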
# Settings: series mostly up to 35 µM; activity change, negative = cytotoxicity: at the top concentration
row,SMILES,"activity change, negative = cytotoxicity"
1,C[C@@H]1CCCCO[C@@H](CN(C)Cc2ccc(C(F)(F)F)cc2)[C@@H](C)CN([C@@H](C)CO)C(=O)c2cc(NS(=O)(=O)c3ccc(F)cc3)ccc2O1,-3.41% [at 30 µM]
2,COc1ccc(NC(=O)Nc2ccc3c(c2)C(=O)N([C@@H](C)CO)C[C@@H](C)[C@@H](CN(C)CC2CCCCC2)OCCCC[C@@H](C)O3)cc1,-6.2%
3,C[C@@H]1CN([C@H](C)CO)C(=O)c2cc(NC(=O)Nc3ccc(F)cc3)ccc2O[C@@H](C)CCCCO[C@@H]1CN(C)Cc1ccc2c(c1)OCO2,-8.36%
4,COc1cccc(S(=O)(=O)N2CC[C@H]3[C@@H](CO)N(C)c4ccc(C#Cc5ccc(F)cc5)cc4[C@H]32)c1,-1.85%
5,C[C@@H]1CCCCO[C@H](CN(C)Cc2ccc(C(F)(F)F)cc2)[C@H](C)CN([C@@H](C)CO)C(=O)c2cc(NS(=O)(=O)c3cccs3)ccc2O1,-2.92%
6,C[C@@H]1CN([C@@H](C)CO)C(=O)Cc2cc(NC(=O)NC3CCCCC3)ccc2O[C@@H]1CN(C)Cc1ccc(-c2ccccc2)cc1,-9.73%
7,O=C(Nc1ccc(Cl)c(Cl)c1)N[C@@H]1CC[C@H](CCn2cc(C3CCCCC3)nn2)O[C@H]1CO,9.94%
8,C[C@@H]1CCCCO[C@@H](CN(C)Cc2ccc(C(F)(F)F)cc2)[C@@H](C)CN([C@@H](C)CO)C(=O)c2cc(NS(=O)(=O)c3ccccc3)ccc2O1,1.4%
9,C[C@@H]1CN([C@@H](C)CO)C(=O)Cc2cc(NC(=O)CCC(F)(F)F)ccc2O[C@H]1CN(C)Cc1ccc(-c2ccccc2)cc1,1.47%
10,C[C@@H]1CCCCO[C@H](CN(C)Cc2ccc(C(F)(F)F)cc2)[C@H](C)CN([C@H](C)CO)C(=O)c2cc(NS(=O)(=O)c3ccccc3)ccc2O1,-17.2%
11,O=S(=O)(c1ccccc1F)N1CC[C@@H]2[C@@H](CO)Nc3ccc(C4=CCCCC4)cc3[C@@H]21,8.64%
12,Cc1noc(C)c1S(=O)(=O)N(C)C[C@@H]1OCCCC[C@H](C)Oc2ccc(NS(=O)(=O)c3ccc(Cl)cc3)cc2C(=O)N([C@H](C)CO)C[C@@H]1C,-3.36%
13,C[C@@H]1CCCCO[C@H](CN(C)Cc2ccc(Cl)c(Cl)c2)[C@H](C)CN([C@@H](C)CO)C(=O)c2cc(NC(=O)Nc3ccccc3)ccc2O1,10.1%
14,C[C@H](CO)N1C[C@H](C)[C@@H](CN(C)S(=O)(=O)c2ccc(Cl)cc2)OCCCC[C@H](C)Oc2ccc(NS(=O)(=O)c3ccc(Cl)cc3)cc2C1=O,13.6%
15,C[C@@H]1CN([C@H](C)CO)S(=O)(=O)c2ccc(C#CC3CCCC3)cc2O[C@@H]1CN(C)C(=O)Cc1ccncc1,14.9%
16,O=C(C[C@H]1CC[C@H]2[C@@H](COC[C@@H](O)CN2Cc2ccc(Oc3ccccc3)cc2)O1)N1CCCCC1,-2.43%
17,C[C@@H]1CCCCO[C@@H](CN(C)C(=O)Nc2cccc3ccccc23)[C@H](C)CN([C@H](C)CO)C(=O)c2cc(NS(=O)(=O)c3ccccc3)ccc2O1,5.51%
18,CCCNC(=O)Nc1ccc2c(c1)OC[C@H](C)N(Cc1ccc(-c3ccccn3)cc1)C[C@@H](C)[C@@H](OC)CN(C)C2=O,20.2%
19,CN1c2ccc(-c3cccc(F)c3)cc2[C@@H]2[C@@H](CCN2C(=O)Cc2ccccc2)[C@@H]1CO,17.1%
20,C[C@@H]1CN([C@H](C)CO)C(=O)Cc2cc(NC(=O)Nc3ccc(F)cc3)ccc2O[C@H]1CN(C)Cc1ccc(Cl)c(Cl)c1,10.3%
21,COc1ccc(NC(=O)Nc2ccc3c(c2)CC(=O)N([C@H](C)CO)C[C@@H](C)[C@@H](CN(C)Cc2ccc(Oc4ccccc4)cc2)O3)cc1,-8.13%
22,C[C@@H]1CCCCO[C@H](CN(C)Cc2ccc(C(F)(F)F)cc2)[C@H](C)CN([C@H](C)CO)C(=O)c2cc(NS(=O)(=O)c3cccs3)ccc2O1,4.56%

# Assay: NIH:OVCAR-3 ovarian cancer cell cytotoxicity, dose response, PAX8 inhibitor project, plate reader, dry powder samples (AID 743044)
# Settings: NIH:OVCAR-3 ovarian cancer cell viability; max activity: at 35 µM, hits give low values unless noted; series mostly up to 50 µM; activity change, negative = cytotoxicity: at the top concentration
row,SMILES,max activity
1,C[C@@H]1CCCCO[C@@H](CN(C)Cc2ccc(C(F)(F)F)cc2)[C@@H](C)CN([C@@H](C)CO)C(=O)c2cc(NS(=O)(=O)c3ccc(F)cc3)ccc2O1,"-6.83% [at 16 µM, hits give low values]"
2,COc1ccc(NC(=O)Nc2ccc3c(c2)C(=O)N([C@@H](C)CO)C[C@@H](C)[C@@H](CN(C)CC2CCCCC2)OCCCC[C@@H](C)O3)cc1,"-9.76% [at 4.2 µM, hits give low values]"
3,C[C@@H]1CN([C@H](C)CO)C(=O)c2cc(NC(=O)Nc3ccc(F)cc3)ccc2O[C@@H](C)CCCCO[C@@H]1CN(C)Cc1ccc2c(c1)OCO2,"-19.6% [at 4.2 µM, hits give low values]"
4,COc1cccc(S(=O)(=O)N2CC[C@H]3[C@@H](CO)N(C)c4ccc(C#Cc5ccc(F)cc5)cc4[C@H]32)c1,-17.2%
5,C[C@@H]1CCCCO[C@H](CN(C)Cc2ccc(C(F)(F)F)cc2)[C@H](C)CN([C@@H](C)CO)C(=O)c2cc(NS(=O)(=O)c3cccs3)ccc2O1,"-8.64% [at 0.5 µM, hits give low values]"
6,C[C@@H]1CN([C@@H](C)CO)C(=O)Cc2cc(NC(=O)NC3CCCCC3)ccc2O[C@@H]1CN(C)Cc1ccc(-c2ccccc2)cc1,0% [hits give low values]
7,O=C(Nc1ccc(Cl)c(Cl)c1)N[C@@H]1CC[C@H](CCn2cc(C3CCCCC3)nn2)O[C@H]1CO,"-6.27% [at 16 µM, hits give low values]"
8,C[C@@H]1CCCCO[C@@H](CN(C)Cc2ccc(C(F)(F)F)cc2)[C@@H](C)CN([C@@H](C)CO)C(=O)c2cc(NS(=O)(=O)c3ccccc3)ccc2O1,"24.1% [at 0.26 µM, hits give low values]"
9,C[C@@H]1CN([C@@H](C)CO)C(=O)Cc2cc(NC(=O)CCC(F)(F)F)ccc2O[C@H]1CN(C)Cc1ccc(-c2ccccc2)cc1,"-2.75% [at 16 µM, hits give low values]"
10,C[C@@H]1CCCCO[C@H](CN(C)Cc2ccc(C(F)(F)F)cc2)[C@H](C)CN([C@H](C)CO)C(=O)c2cc(NS(=O)(=O)c3ccccc3)ccc2O1,-11.2%
11,O=S(=O)(c1ccccc1F)N1CC[C@@H]2[C@@H](CO)Nc3ccc(C4=CCCCC4)cc3[C@@H]21,"10.3% [at 4.2 µM, hits give low values]"
12,Cc1noc(C)c1S(=O)(=O)N(C)C[C@@H]1OCCCC[C@H](C)Oc2ccc(NS(=O)(=O)c3ccc(Cl)cc3)cc2C(=O)N([C@H](C)CO)C[C@@H]1C,"-11.5% [at 0.5 µM, hits give low values]"
13,C[C@@H]1CCCCO[C@H](CN(C)Cc2ccc(Cl)c(Cl)c2)[C@H](C)CN([C@@H](C)CO)C(=O)c2cc(NC(=O)Nc3ccccc3)ccc2O1,4.55%
14,C[C@H](CO)N1C[C@H](C)[C@@H](CN(C)S(=O)(=O)c2ccc(Cl)cc2)OCCCC[C@H](C)Oc2ccc(NS(=O)(=O)c3ccc(Cl)cc3)cc2C1=O,"-14.4% [at 8 µM, hits give low values]"
15,C[C@@H]1CN([C@H](C)CO)S(=O)(=O)c2ccc(C#CC3CCCC3)cc2O[C@@H]1CN(C)C(=O)Cc1ccncc1,"16.7% [at 0.5 µM, hits give low values]"
16,O=C(C[C@H]1CC[C@H]2[C@@H](COC[C@@H](O)CN2Cc2ccc(Oc3ccccc3)cc2)O1)N1CCCCC1,35%
17,C[C@@H]1CCCCO[C@@H](CN(C)C(=O)Nc2cccc3ccccc23)[C@H](C)CN([C@H](C)CO)C(=O)c2cc(NS(=O)(=O)c3ccccc3)ccc2O1,"28.6% [at 2.1 µM, hits give low values]"
18,CCCNC(=O)Nc1ccc2c(c1)OC[C@H](C)N(Cc1ccc(-c3ccccn3)cc1)C[C@@H](C)[C@@H](OC)CN(C)C2=O,60.3%
19,CN1c2ccc(-c3cccc(F)c3)cc2[C@@H]2[C@@H](CCN2C(=O)Cc2ccccc2)[C@@H]1CO,21.5%
20,C[C@@H]1CN([C@H](C)CO)C(=O)Cc2cc(NC(=O)Nc3ccc(F)cc3)ccc2O[C@H]1CN(C)Cc1ccc(Cl)c(Cl)c1,"19.8% [at 0.5 µM, hits give low values]"
21,COc1ccc(NC(=O)Nc2ccc3c(c2)CC(=O)N([C@H](C)CO)C[C@@H](C)[C@@H](CN(C)Cc2ccc(Oc4ccccc4)cc2)O3)cc1,"-8.95% [at 16 µM, hits give low values]"
22,C[C@@H]1CCCCO[C@H](CN(C)Cc2ccc(C(F)(F)F)cc2)[C@H](C)CN([C@H](C)CO)C(=O)c2cc(NS(=O)(=O)c3cccs3)ccc2O1,"29.1% [at 0.26 µM, hits give low values]"
